Screening results from PubChem.
Sampled rows, rich in hits. Any-hit rate of the full collection: about 4.1%.
DUSP3 inh – VHR1 phosphatase inhibitors, primary screen, biochemical, absorbance, uHTS; 290,000 compounds, 0.52% hits; AID 1654, 2009; inhibition, % at 13.3 µM; recombinant VHR phosphatase, pNPP absorbance; Dual specificity protein phosphatase 3 (Homo sapiens), P51452; in the data active means inhibition above about 50%
Target sequence (P51452 whole entry, looked up): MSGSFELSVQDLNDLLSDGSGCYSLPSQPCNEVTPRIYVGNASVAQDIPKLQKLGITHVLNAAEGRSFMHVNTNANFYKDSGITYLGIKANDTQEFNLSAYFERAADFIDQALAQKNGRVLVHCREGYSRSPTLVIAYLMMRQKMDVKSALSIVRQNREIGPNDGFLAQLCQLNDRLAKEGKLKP
Autofluor counter – counter-screen for toxin protease inhibitors: compound fluorescence; compound autofluorescence counterscreen, microsphere flow cytometry; active compounds read high; fluorescence intensity (test concentration not listed); 360,000 compounds, 3.1% hits; AID 624483; in the data active means fluorescence intensity above about 16000; inconclusive means no clear call, values can overlap the other calls
Anthrax LF prot – Bacillus anthracis LF protease inhibitors, primary screen, biochemical, multiplex microsphere, MLPCN library | inhibition, % at 10 µM | multiplex microsphere protease cleavage assay | AID 588501, 2011 | 360,000 compounds, 0.12% hits; further: plate controls were buffer without enzyme for full effect and enzyme alone for no effect
BoNT A protease – BoNT/A light chain protease inhibitors, primary screen, biochemical, flow cytometry, MLPCN library | Botulinum neurotoxin type A light chain protease (Clostridium botulinum A str. ATCC 3502) | multiplex microsphere protease substrate cleavage | inhibition, % at 10 µM | 360,000 compounds, 0.17% hits | AID 588499, 2011; further: plate controls were buffer without enzyme for full effect and enzyme alone for no effect
BoNT-F LC inh – BoNT/F light chain protease inhibitors, primary screen, biochemical, flow cytometry, MLPCN library | Botulinum neurotoxin type F light chain protease (Clostridium botulinum) | Multiplex microsphere protease cleavage assay | inhibition, % at 10 µM | 360,000 compounds, 0.22% hits | AID 588497, 2011; in the data active means inhibition above about 35%, passing the limit was not always enough; inconclusive means no clear call, values can overlap the other calls; further: plate controls were buffer without enzyme for full effect and enzyme alone for no effect
MazEF act – activators of E. coli MazEF toxin-antitoxin RNase, primary screen, biochemical, fluorescence, uHTS; 350,000 compounds, 0.32% hits; activation, % at 20 µM; Endoribonuclease toxin MazF (Escherichia coli (strain K12)), P0AE70; FAM/BHQ RNA-DNA oligo cleavage fluorescence, 5 h; AID 504720, 2011; in the data active means activation above about 50%
Target sequence (P0AE70 whole entry, looked up): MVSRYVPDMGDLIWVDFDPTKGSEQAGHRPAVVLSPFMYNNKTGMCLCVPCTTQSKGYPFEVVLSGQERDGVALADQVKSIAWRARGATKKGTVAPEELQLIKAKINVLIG
* hit, by the source's call; u = inconclusive; x = no result given. Unless noted, no stated cut-off is given here; in the data, active means inhibition above about 30%; inconclusive means no clear call, values can overlap the other calls; inactive means below that.

SMILES	DUSP3 inh	Autofluor counter	Anthrax LF prot	BoNT A protease	BoNT-F LC inh	MazEF act
O=C(CNc1ccccc1)N/N=C/c1ccc([N+](=O)[O-])o1	9	24670*	-1	-3	-7	-7
CCc1cccc2c(C(=O)COC(=O)c3c(C)noc3C)c[nH]c12	10	8161	-2	-1	-17	9
N[C@@H](Cc1c[nH]c2ccccc12)c1nnc(SCc2ccccc2)o1	31	4809	-3	0	-14	6
Cc1snc(S(=O)(=O)Cc2c(Cl)cccc2Cl)c1C#N	17	25224*	-1	-3	-7	1
COc1cc2c(cc1OC)-c1cc(NC3CCCC3)nc(=O)n1CC2	-12	22438*	-4	u	1	8
C=CCn1c(SCC(=O)N(CC)C2CCS(=O)(=O)C2)nc2scc(-c3ccccc3)c2c1=O (stereo not drawn)	x	4064	-6	0	6	0
CCc1sc(C(=O)NCc2cc(C)n(C)n2)cc1Br	0	8516	-4	0	-3	-4
CC(C)C[C@@H]1O[C@H](CCc2ccccc2)Cc2[nH]c(=S)[nH]c(=O)c21	x	6166	2	0	-3	x
Cc1cc(N2CCC(C)CC2)c(F)cc1[N+](=O)[O-]	-1	24078*	1	-1	-2	-10
CN(C(=O)c1cc2c(s1)-c1ccccc1S(=O)(=O)C2)c1ccccc1	4	3493	2	-1	-2	-10
Cc1[nH]c2ccc(OC(F)(F)F)cc2c1CCNCc1cccc([N+](=O)[O-])c1	-1	3991	-2	0	u	15
CCOC(=O)NCc1ccc2[nH]c(C)cc2c1	21	3699	16	25	-20	1
N/C(=N\OC(=O)c1ccc(Cl)c([N+](=O)[O-])c1)c1ccccn1	-9	3119	-6	0	0	-3
Cc1[nH]c(C)c(S(=O)(=O)NCc2ccc(F)cc2)c1C(=O)N1CCCC1	-9	4177	3	2	-2	-12
O=C(CNC(=O)c1ccco1)OCC(=O)c1ccc(Br)cc1	18	3616	5	-8	-31	3
O=C(O)CCC(=O)N1CCc2cc(S(=O)(=O)NC3CCCc4ccccc43)ccc21 (stereo not drawn)	5	11993	0	0	6	7
Cc1cccc(N2CCN(S(=O)(=O)c3ccc4c(c3)CCN4C(=O)CCC(=O)O)CC2)c1C	8	24315*	-2	-2	-1	-16
COc1ccc(C(=O)N2CCCC2)cc1S(=O)(=O)N1CCOCC1	18	20709*	2	0	-2	0
C/C(=N\NC(=O)c1ccccc1O)C1CC1	22	6136	1	0	-2	40
Cc1ccc(S(=O)(=O)N2C[C@H]3C(=O)C[C@@H](c4ccccc4)N(S(=O)(=O)c4ccc(C)cc4)[C@H]3C[C@H]2c2ccccc2F)cc1	x	4372	-6	0	-1	x
O=C(Cn1cc([N+](=O)[O-])cn1)N1N=C(C(F)F)CC1(O)C(F)F (stereo not drawn)	13	22225*	0	2	4	7
CN(Cc1ccc(Cl)cc1Cl)C(=O)C1CC(=O)N(Cc2ccco2)C1 (stereo not drawn)	x	3835	-2	0	-4	-8
O=C(OCC#CCSc1nnc(-c2cccc3ccccc23)o1)c1cccs1	8	5826	-7	0	3	-5
CCOC(=O)/C(=C\C=C1/Sc2cc(OCC)c(OCC)cc2N1CC)C(C)=O	-4	33036*	21	19	49*	272*
Cc1ccc(OCCn2cc(/C(N)=N/O)c3ccccc32)cc1C	22	17016*	-4	-1	-15	-3
SMILES	DUSP3 inh	Autofluor counter	Anthrax LF prot	BoNT A protease	BoNT-F LC inh	MazEF act
CC1CN(S(=O)(=O)c2ccc(Cl)c(C(F)(F)F)c2)CC(C)O1 (stereo not drawn)	-18	16300*	2	u	-3	-1
CCc1ccc(S(=O)(=O)Nc2ccc(Br)cn2)cc1	20	3998	8	-4	8	-6
CC(C)NC(=O)C1CCCN(S(=O)(=O)c2ccc(-n3cnnn3)cc2)C1 (stereo not drawn)	21	16890*	-3	-2	-5	-12
O=C(O)CSc1nnc(C2COc3ccccc3O2)n1-c1ccccc1 (stereo not drawn)	-17	19815*	-2	1	3	6
CN(CCCCCCN(C)Cc1ccccc1O)Cc1ccccc1O	52*	3193	3	0	11	0
CC(C)C[C@H](NC(=O)N1CCn2c1nc1ccccc12)C(=O)NC1CCCCC1	25	5391	-3	0	5	8
O=C(Nc1ccc(Cl)cc1C(=O)c1ccccc1)c1ccco1	36	7038	5	-1	-9	10
COc1ccc(/C=C2/N=C(SCC(=O)Nc3cc(C)on3)N(c3ccccc3)C2=O)cc1	4	8620	1	1	6	70*
COc1cccc(C2c3cc4c(cc3OC(NNC(N)=O)C2C)OCO4)c1O (stereo not drawn)	x	2888	-5	0	1	5
CCOC(=O)c1ccccc1NS(=O)(=O)c1cnn(CC)c1C	-4	3963	0	4	11	7
CCC(=O)N(Cc1cc(=O)[nH]c2ccccc12)c1ccc(OC)cc1	7	3818	10	2	u	9
CCOC(=O)Cn1c(=O)oc2cc(S(=O)(=O)N(CCN(C)C)Cc3ccccc3)ccc21	15	23509*	-5	-2	-4	-4
Cc1cc(C)cc(NC(=O)c2cc3c(=O)n4ccccc4nc3s2)c1	36	2931	0	0	4	70*
Cc1ccc(S(=O)(=O)N2CCOCC2)cc1NC(=O)COC(=O)CSc1ccc(Br)cc1C	2	22185*	2	2	2	1
O=C(CSCc1cnn(-c2ccccc2)c1-n1cccc1)NCc1ccccn1	3	3261	-3	-1	-4	-15
CCOC(=O)c1c(/N=C/C2C(=O)NC(=O)NC2=O)sc2c1CCC2	9	3797	-4	-1	-2	123*
C(=C\c1ccccc1)/CSc1nnc(-c2ccccc2)n1Cc1ccco1	14	23193*	-2	1	1	-9
Cc1c(C(=O)N2CCC3(CC2)OCCO3)oc2ccc(S(=O)(=O)N3CCOCC3)cc12	17	3481	1	2	4	3
CCOc1ccc(/C=C2\CCCc3c2nc2ccccc2c3C(=O)O)cc1OC	1	5840	4	13	4	x
O=C(CSCc1cccc(Cl)c1)NCc1ccc2c(c1)OCO2	20	21289*	-6	2	3	5
CS(=O)(=O)c1ccc(C(=O)Nc2ccc(N3CCCCC3)cc2)c(Cl)c1	9	2032	-3	1	-5	1
CC(C)c1ccc(NC2CCCN(C(=O)c3ccccc3-c3ncc[nH]3)C2)cc1 (stereo not drawn)	57*	6443	0	0	-12	9
Cc1ccc(C(=O)CN(C(=O)c2ccc(Cl)cc2)N2C(=O)CCC2=O)cc1	14	3399	-1	0	-4	-14
